# Shown are actives, neighbours in structure and some others; about 2.8% of the full set was active somewhere.
# SNCA expr inhib: SNCA gene expression inhibition | HEK-293 SNCA-luciferase knock-in, luminescence, 24 h | Potency, µM (series often up to 57.2 µM), for the others: at the highest dose activity change, negative = inhibition, actives largely listed as inhibitors | AID 1671194 | 140,000 compounds, 0.17% hits;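 also: potency is read from the fitted curve at half-maximal effect; plate controls were DMSO cells for no effect and cell-free wells for full effect; nearly all actives have a fitted effect of over 45% in size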
# SNCA viab count: reduces viability of HEK-293 SNCA reporter cells; HEK-293-SNCA-luc viability, GF-AFC fluorescence, 24 h; 150,000 compounds, 0.12% hits; Potency, µM (highest dose often 57.1 µM), for the others: at the top dose activity change, negative = cytotoxicity, usual class: cytotoxic;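 also: potency is read from the fitted curve at half-maximal effect; 0% = DMSO-treated cells and -100% = medium-only wells without cells; nearly all actives have a fitted effect of over 30% in size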
#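 Cytotoxicity counterscreen: after 24 h compound treatment of genome-edited SNCA-luciferase HEK-293 cells, live-cell protease substrate GF-AFC read by fluorescence after 30 min; activity scaled between DMSO (0%) and medium-only (-100%), curves Hill-fitted.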
# KDM5B inh: inhibitors of human KDM5B histone demethylase; Q9UGL1; KDM5B demethylase, FDH-coupled NADH fluorescence (FDH is formaldehyde dehydrogenase); Potency, µM (top dose mostly 57.7 µM), hits mostly inhibitors; 220,000 compounds, 2.6% hits; AID 1347165; also: potency is read from the fitted curve at half-maximal effect; 0% is about no effect; nearly all actives have a fitted effect of over 70% in size
#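 Measured: NADH fluorescence change, 30 min, RT. System: KDM5BΔAP 200 nM final, H3K4me3 peptide, α-KG, Fe(II), ascorbate, NAD⁺ plus FDH, pH 7.5 HEPES. Compounds: titrated, 10 min pre-incubation with enzyme.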
# IP6K1 inhibitor: IP6K1 kinase inhibition. IP6K1 kinase, ADP-Glo luminescence, 2 h; stronger effect = lower value. activity change, % (series mostly up to about 58 µM). 140,000 compounds, 0.81% hits. AID 1645851; in the data active = activity change below about -25%; also: % is scaled to controls: 0 for no effect and ±100 for the full control effect
#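 ADP-Glo luminescence measures ADP made by human IP6K1 during a 2 h RT reaction with ATP/IP6 (mix at 1.3 mM/130 uM); top library doses 57.5 and 19.1 uM final.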
# * = called active by the depositor; i = inactive; ? = inconclusive; nt = no result shown; [ ] = remark or other dose. Unless noted, calls follow the shape of the dose curve; as a rule, active = well fitted curve in the direction sought with a large enough effect; inconclusive = small, poorly fitted or top-dose-only effect, or another doubt; inactive = no such curve, though single readings can be large; an effect the other way counts as inactive or inconclusive.
SMILES,SNCA expr inhib,SNCA viab count,KDM5B inh,IP6K1 inhibitor
CCN1CCN(CCNC(=O)c2cccc3c2CCN3C(=O)Nc2ccc(C)cc2)CC1,13µM*,-7%,i,6
COCCNC(=O)C1CCCN(c2nc3ncccc3o2)C1 (centres undefined),9%[87.6 µM],-4%[87.6 µM],28µM*,16
O=C(NC1CCCCC1)N1Cc2[nH]cnc2C[C@H]1c1nc(-c2cccc([N+](=O)[O-])c2)no1,56%,-15%,4µM*,-23
Cc1ccc(Cc2c(C)nc3c(C(=O)N4CCC(Cc5nncn5CC5CC5)CC4)cnn3c2C)cc1,-22%,2%,28µM*,13
O=C(Cc1ccccc1Cl)NCc1nnc2cc(-c3nc(C4CC4)no3)ccn12,-3%,4%,16µM*,4
COc1ccc(CN2CCC3(CC(Cc4ccccc4)=NO3)C2)cc1 (centres undefined),-3%,-4%,25µM*,0
CN(C(=O)[C@@H]1C[C@@H](c2ccc(F)cc2)N([S+](=O)([O-])c2ccccc2)C1)c1ccccc1,6%[87.6 µM],?,i,11
COc1ccc(-c2ccc(C(=O)NC(C)C)c(Cl)c2)nn1,nt,nt,nt,-11
CN(C)Cc1nnc(C2CC(Nc3cncc(C(=O)N(C)C)n3)C2)n1C (centres undefined),2%,2%,28µM*,0
O=C(NC1(C(F)(F)F)N=C(c2ccccc2)N(Cc2ccco2)C1=O)c1ccccc1 (centres undefined),nt,nt,i,nt
COc1cccc(-c2cccc(C(=O)N3CCCC3C(=O)NCc3ccc(F)cc3)c2)c1 (centres undefined),4%,3%[12.5 µM],nt,-4
COc1ccc(C2Cn3nnc(-c4noc(-c5ccccc5OC)n4)c3CO2)cc1 (centres undefined),-30%,21%,?,-3
NC(=O)CSc1ncc(-c2ccc(F)cc2)o1,nt,nt,i,nt
C[C@H](C(=O)NCCN1CCOCC1)C1CC[C@@]2(C)Cc3sc(-c4ccccc4)nc3[C@@H](C)[C@@H]2[C@H]1O (some centres undefined),0.79µM*,2%,25µM*,-3
COc1ccc(-c2cn3c(n2)sc2cc(C(=O)NCCCN4CCCCC4)ccc23)cc1,-5%,?,?,-9
Cc1ccc(-n2nc3c(=O)n(CCCC(=O)NCCc4ccccc4)nc(C)c3c2C)cc1,22%,5%,i,10
COCc1cc(C)nc2sc3c(c12)NC(c1ccc(O)c(OC)c1)N(c1ccccc1)C3=O (centres undefined),73%,?,?,-7
COc1cccc(NC(=O)NC[C@@H]2C=C(C)[C@H](CC(=O)N3CCN(c4ccccn4)CC3)C[C@H]2C(C)C)c1,?,?,32µM*,5
CN(C)C[C@@H]1CN(C2CCOCC2)C[C@H]1NC(=O)c1cc2ccccc2[nH]1,1%,-9%,28µM*,23
COc1ccc([C@H]2CN(C(=O)c3nc(N)nc4c3CCCC4)C[C@@H]2N)cc1,?,3%,22µM*,9
Clc1ccccc1CN1CC[C@H](c2nnc(-c3ccccc3)o2)C1,29%[87.6 µM],1%[87.6 µM],i,-7
COc1ccc(-c2cc3nc4c(c(=O)n3[nH]2)CN(C(=O)CCc2ccccc2)CC4)cc1,-24%,3%,5.6µM*,0
Cn1cc(-c2nc(N3CCOCC3)cc3c2CN(c2ccccc2)C3=O)cn1,19%[87.6 µM],8%[87.6 µM],20µM*,16
Cc1cn2nc(C(=O)NC3CCC(C)CC3)cc2c(N2CCCC2)n1 (centres undefined),-14%,-16%,28µM*,5
COc1ccccc1C(=O)N1CCC(n2cc(-c3nc(C(C)C)no3)nn2)CC1,0%,4%,i,4
SMILES,SNCA expr inhib,SNCA viab count,KDM5B inh,IP6K1 inhibitor
COCCN1CCC2(CCC1=O)CN(c1ccc(C#N)cn1)CCN2C (centres undefined),?,?,28µM*,15
COc1ccc(CN2CCOC[C@H]2c2ncc(-c3ccc(S(C)(=O)=O)cc3)[nH]2)cc1,?,-4%[87.6 µM],35µM*,-1
CCCNC(=O)c1cc2c(=O)[nH]c(-c3ccccc3)cn2n1,-13%,2%,25µM*,9
CN(C)C(=O)c1ccnc(-c2nnc3ccc(NCCN4CCOCC4)nn23)c1,-6%[87.6 µM],10%[87.6 µM],35µM*,-3
COc1cccc(CC(=O)NCc2nnc3cc(-c4nc(C(C)C)no4)ccn23)c1,-2%,1%,28µM*,1
O=c1c2nc(-c3ccccc3)ccc2ncn1-c1ccc(F)cc1F,18%[87.6 µM],-22%[87.6 µM],?,2
O=C(O)C[C@@H]1CCN(S(=O)(=O)c2ccc(F)cc2)C[C@@H]1CC1=NCCc2cc(F)ccc21,-10%,7%,20µM*,10
COc1ccc(Nc2c(-c3cccc(O)c3)nc3cnccn23)cc1,8%,-10%,i,-7
Cc1ccc(-n2nc(-c3c(C)nc4scc(CC(=O)Nc5ccc(F)cc5)n4c3=O)cc2C)cc1,-9%,-20%,28µM*,6
C#CCNC(=O)c1nc(-c2ccsc2)c2cnccn12,-35%[87.6 µM],7%[87.6 µM],32µM*,2
COc1ccc(CC(=O)N2CCC[C@H]2c2nc(-c3ccc(OC)c(OC)c3)no2)cc1Cl,38%,-2%,?,9
CCN(CC)c1cc(CCC(=O)O)ccn1,6%,4%,i,-9
COc1ccc(Nc2nc3ccccc3nc2NS(=O)(=O)c2ccc(C)c(C)c2)cc1OC,nt,nt,i,nt
Cc1nnc(CN(C)c2ccc(-c3nc(-c4cccc(Cl)c4)no3)cn2)o1,57%,-4%,28µM*,-3
O=C(Nc1ccc(C(=O)N2CCCCC2)cc1)c1nsc2ccccc12,10µM*,-19%,i,14
Cn1cnc2cc(-c3ccc(F)cc3)cc(C(=O)NCC3CCOCC3)c21,8%[87.6 µM],4%[87.6 µM],35µM*,-7
CC1(COc2ccccc2)COc2ccc(C(=O)NCc3ccc4c(c3)OCO4)cc2N1 (centres undefined),?,-19%[87.6 µM],?,10
CN(C)C[C@@H]1CN(C)C[C@H]1NC(=O)c1ccccc1C(F)(F)F,-11%,7%,i,-11
Cn1ncc2c(C(=O)NCc3ccncc3)cc(-c3ccc(F)cc3)nc21,-14%,-10%,79µM*,-6
COCC(=O)N(C1CCOCC1)C1CCN(C(=O)c2ccc(F)cc2)CC1,17%,8%,i,0
CCOC(=O)c1ccc(NC(=O)CSc2nc3c(-c4ccccc4)c[nH]c3c(=O)n2CC)cc1,nt,nt,i,nt
O=S(=O)(c1ccccc1)N1CCN(c2ccc3nnc(C4CC4)n3n2)CC1,nt,nt,nt,28
Cn1ccc(NC(=O)c2ccc3c(c2)NC(C)(CCCCc2ccccc2)CO3)n1 (centres undefined),-26%[87.6 µM],-13%[87.6 µM],32µM*,4
COc1ccc(-c2cc(-c3cnn(C)c3)cn3cncc23)cc1,-27%[87.6 µM],-14%[87.6 µM],35µM*,-16
O=C(NCc1nnc2ccc(-c3ccc(F)cc3)nn12)c1cccc(OC(F)(F)F)c1,-20%,-8%,?,17
CCc1ccc(NCc2ccc(OC)c(Cn3ccnc3)c2)cc1,nt,nt,i,nt
COc1ccc(-c2cnc3[nH]cc(CC(=O)NCCN(C)C)c3c2)cc1,47%[87.6 µM],3%[87.6 µM],40µM*,-16
CCN(CC)c1ccc(NC(=O)c2cc(S(N)(=O)=O)ccc2C)cc1,nt,nt,i,nt
